# Only some compounds are listed: those with a hit (about 7% of all), similar ones and a draw of the others.
# PI5P4Ka inh: inhibitors of human PI5P4K alpha. P48426. PI5P4Kalpha enzyme, ADP-Glo luminescence, 60 min; active compounds read low. max response, %. actives 1.2% (n = 330,000); active = max response of -50% or lower; inconclusive = between -30% and -50%; inactive = -30% or higher; also: value at the top dose of about 77 µM; % is scaled to controls: 0 for no effect and ±100 for the full control effect
#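 ADP-Glo luminescence end-point after a 60 min room-temperature kinase reaction. PI5P4Kalpha and substrate in HEPES pH 7.4 buffer with EGTA, 0.1% CHAPS and 5% DMSO; ATP at 5 microM final.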
# KAT2A inh: blocks human GCN5L2 histone acetyltransferase. Potency, µM (doses to about 58.9 µM), for the others: at the highest dose activity change, negative = inhibition, most hits filed as inhibitors. GCN5L2 HAT assay, ThioGlo1 CoA-SH fluorescence. Q92830. actives 0.21% (n = 390,000); also: potency is read from the fitted curve at half-maximal effect; % is scaled to controls: 0 for no effect and ±100 for the full control effect
#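 qHTS, 1536-well. 20nM enzyme, pH 7.5 HEPES/EDTA/Tween-20 buffer; 15 min compound preinc., RT. Start: 75uM H3(1-25), 70uM AcCoA, 50uM ThioGlo1. Read Ex340/Em540 at t=0 (autofluorescence flag) and t=20 min.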
# BAZ2B block: BAZ2B (human) inhibition; AlphaScreen BAZ2B-H3K14Ac peptide displacement; Potency, µM (top dose mostly 114 µM), inactives show top-dose activity change, negative = inhibition, actives largely listed as inhibitors; actives 4.4% (n = 360,000); AID 504333; also: potency is read from the fitted curve at half-maximal effect; % is scaled to controls: 0 for no effect and ±100 for the full control effect; nearly all actives have a fitted effect of over 60% in size
#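 BAZ2B 50 nM plus b-H3(5-23)K14Ac 50 nM, PBS pH 7.4/0.01% Tween-20, 30 min RT; compound added (max 110 uM), 30 min RT; streptavidin donor/Ni-chelate acceptor beads 10 ug/mL final, 20 min dark; AlphaScreen read.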
# PLK1 PBD inh: inhibitors of human PLK1 polo-box domain binding; P53350; Plk1 PBD binding of FITC phosphopeptide, fluorescence polarization; AID 720504; actives 2.8% (n = 360,000); Potency, µM, without a hit: max response, negative = inhibition, actives largely listed as inhibitors; also: potency is read from the fitted curve at half-maximal effect; series mostly up to about 57 µM; % is scaled to controls: 0 for no effect and ±100 for the full control effect; nearly all actives have a fitted effect of over 65% in size
# Target sequence (P53350 whole entry, looked up, the tested form may be a part): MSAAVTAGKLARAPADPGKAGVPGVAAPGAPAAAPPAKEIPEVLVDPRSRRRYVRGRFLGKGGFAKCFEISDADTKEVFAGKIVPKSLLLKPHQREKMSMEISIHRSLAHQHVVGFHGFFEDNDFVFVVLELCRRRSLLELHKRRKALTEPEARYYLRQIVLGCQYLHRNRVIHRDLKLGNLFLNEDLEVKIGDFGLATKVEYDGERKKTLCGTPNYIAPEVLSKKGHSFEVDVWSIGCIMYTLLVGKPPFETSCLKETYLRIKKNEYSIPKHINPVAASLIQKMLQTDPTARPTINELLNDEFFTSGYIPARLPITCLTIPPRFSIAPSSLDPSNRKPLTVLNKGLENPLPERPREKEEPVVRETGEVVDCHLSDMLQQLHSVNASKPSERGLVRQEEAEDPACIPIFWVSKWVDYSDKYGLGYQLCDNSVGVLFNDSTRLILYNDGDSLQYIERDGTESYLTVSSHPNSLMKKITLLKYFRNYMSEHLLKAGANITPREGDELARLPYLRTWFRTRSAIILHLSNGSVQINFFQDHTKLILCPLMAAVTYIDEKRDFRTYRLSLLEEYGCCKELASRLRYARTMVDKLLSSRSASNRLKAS
# HP1b binding inh: inhibitors of HP1-beta chromodomain binding to methylated histone tails | P83916 | AlphaScreen HP1-beta / biotin-H3K9me3 peptide binding | Potency, µM (top dose mostly 114 µM), without a hit: at the top dose activity change, negative = inhibition, hits mostly inhibitors | actives 0.56% (n = 390,000) | AID 540317; also: potency is read from the fitted curve at half-maximal effect; nearly all actives have a fitted effect of over 70% in size
#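 HP1-beta protein (50 nM final) preincubated 30 min at room temperature with biotinylated H3(1-18)K9me3 peptide (50 nM) in PBS pH 7.4, 0.01% Tween-20, then compound added for 30 min. AlphaScreen streptavidin donor/nickel chelate acceptor beads (10 ug/mL final), 30 min dark, luminescence read.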
# JMJD2A Tudor: blocks the human JMJD2A Tudor domain | O75164 | AlphaScreen JMJD2A-Tudor / H3K4me3 peptide binding | Potency, µM (doses to about 114 µM), inactives show at the highest dose activity change, negative = inhibition, most hits filed as inhibitors | actives 4.4% (n = 390,000); also: potency is read from the fitted curve at half-maximal effect; % is scaled to controls: 0 for no effect and ±100 for the full control effect; nearly all actives have a fitted effect of over 50% in size
# * marks the source's active call; other numbers are inactive results; ? = inconclusive; · = not tested or not shown; [ ] = remark or other dose. Unless noted, calls follow the shape of the dose curve; as a rule, active = well fitted curve in the direction sought with a large enough effect; inconclusive = small, poorly fitted or top-dose-only effect, or another doubt; inactive = no such curve, though single readings can be large; an effect the other way counts as inactive or inconclusive.
SMILES,PI5P4Ka inh,KAT2A inh,BAZ2B block,PLK1 PBD inh,HP1b binding inh,JMJD2A Tudor
N#Cc1c(NC(=O)c2cccc(S(=O)(=O)Nc3ccc(C(=O)O)cc3)c2)sc2c1CCCC2,-11,-14%,56µM*,?,-6%,-36%
O=C(c1ccncc1)N1CCN(C2CCCCC2)CC1,-2,21%,50µM*,-8%,?,1.1µM*
CCOc1ccc(C(=O)Nc2nnc(SCc3cc(=O)n4ccccc4n3)s2)cc1,·,-5%,13%,·,22%[57 µM],7%
CCCCCCCCN1C(=O)[C@H](CC(=O)NCc2ccc(C)o2)C[C@@]2(C(=O)OCC)CCC=C12,-61*,·,·,-17%,·,·
CCC(C)(C)NC(=O)c1cc(S(=O)(=O)N2CCc3ccccc32)cn1C,2,-15%,10%,-7%,26%,-15%
CC1=C(C(=O)OCc2ccccc2)C(c2ccc(Cl)cc2Cl)NC(=O)N1CCCCCC(=O)O (stereo not drawn),?,-14%,?,-25%,10%,-29%
Cc1nnc(NC(=O)CSc2nc3c([nH]c4ccccc43)c(=O)n2-c2ccc(Cl)cc2)s1,·,3%,2%,·,17%[57 µM],-2%
COC(=O)C(=O)/C=C(\O)c1c(C)cc(C)cc1C,11,-16%,79µM*,-6%,8%,?
CN(C)c1ccc(/C=C(/NC(=O)c2ccccc2)C(=O)NCCCn2ccnc2)cc1,7,-6%,35µM*,5%,1%,-35%
Cc1ccc(SC2=C(N(C)C)C(=O)c3ccccc3C2=O)cc1,0,·,·,?,?,5.6µM*
Cc1ccc(NC(=O)CSc2nnc(C)c(=O)[nH]2)cc1,·,-1%,-23%,·,56%,-9%
CCOc1ccc(S(=O)(=O)N2CCC(C(=O)N3CCN(Cc4ccccc4)CC3)CC2)cc1,2,-21%,-11%,2%,22%,-9%
COCCCn1c(=S)[nH]c(C)c(C)c1=O,6,-4%,10%,-11%,27%,22µM*
Cn1c(=S)[nH]c2[nH]c(=O)cnc2c1=O,-52*,-7%,-10%,2%,25%,89µM*
CCCNC(=O)OCc1cccnc1Sc1ccc(C)cc1,?,-2%,15%,27µM*,4%,45µM*
Cc1ccccc1NC(=O)CSc1nc(-c2ccccc2C)nc2cc(=O)[nH]n12,·,28%,-18%,·,17%,-16%
Oc1ccc(C(=S)N2CCN(c3cccc(Cl)c3)CC2)cc1,-4,-10%,40µM*,8.4µM*,?,56µM*
Oc1cccc2ccc(Nc3ccccn3)nc12,·,-7%,5µM*,-1%,29%,18µM*
O=C(NCc1ccc2c(c1)OCO2)C(=O)NC1CCCCC1,1,-1%,-3%,?,?,50µM*
O=C(O)c1ccc(C[n+]2c(-c3ccccc3)csc2Nc2ccccc2)cc1,1,2%,40µM*,?,?,?
CC1=C(C(=O)N(C(C)C)C(C)C)CC(CC(=O)NCCc2ccccn2)C(=O)N1Cc1ccc(C(C)(C)C)cc1 (stereo not drawn),3,·,·,-1%,·,·
Cc1ccc(CS(=O)Cc2ccc(C(=O)NCc3ccccc3Br)o2)cc1 (stereo not drawn),0,-9%,-12%,-16%,23%,-11%
CCc1ccc(C(C(=O)NCc2ccccc2)N(C(=O)c2csnn2)C2CC2)cc1 (stereo not drawn),-1,-1%,0%,-1%,19%,-8%
Cc1ccc(N2C(=O)[C@@H]3[C@H](C2=O)C2CCCN2[C@@H]3C(=O)c2ccccc2)cc1 (stereo partly drawn),-11,-4%,?,-15%,12%,56µM*
CCc1nc(SCC(=O)N2CC(=O)Nc3ccccc32)c2c(C)c(C)sc2n1,·,-16%,-5%,?,12%,-1%
SMILES,PI5P4Ka inh,KAT2A inh,BAZ2B block,PLK1 PBD inh,HP1b binding inh,JMJD2A Tudor
COc1ccccc1C(=O)N/C(=C\c1cn(S(=O)(=O)N(C)C)c2ccccc12)C(=O)NCCCn1ccnc1,·,-3%,?,·,26%,?
CSc1nnc2c(n1)OC1(Nc3ccccc3-2)C(=O)Nc2ccccc21 (stereo not drawn),-26,2%,·,27µM*,23%,?
Cc1cc(C(=O)CSc2ccc3c(c2)OCCO3)c(C)n1C1CC1,1,-1%,79µM*,-11%,-15%,-26%
C=C1N(C)c2cc([N+](=O)[O-])c(N)cc2C1(C)C,-20,1%,45µM*,?,?,?
COc1ccccc1/C=c1\sc2nc(-c3ccco3)nn2c1=O,-69*,?,35µM*,?,50µM*,18µM*
Cc1ccc(N/C=C(\[N+](=O)[O-])S(=O)(=O)c2ccccc2)cc1,8,-2%,-34%,-21%,33%,-14%
CCc1nnc(NC(=O)CSc2nc(-c3ccccc3)c(-c3ccccc3)o2)s1,3,35%,6%,-2%,25%,-2%
Oc1ccccc1C1=Nc2ncnn2C(c2ccc(F)cc2)C1 (stereo not drawn),-6,0%,56µM*,-24%,33%,-20%
CC(=O)C1=C(O)C(=O)N(CC(=O)O)C1c1ccccc1Cl (stereo not drawn),-5,-7%,71µM*,-7%,23%,?
COc1ccccc1N(Cc1cc(=O)[nH]c2ccccc12)C(=O)c1cccc([N+](=O)[O-])c1,-13,-11%,?,30µM*,-20%,-15%[11.4 µM]
Cc1c(NC(=O)c2cccc(NC(=O)Cc3ccccc3Cl)c2)c(=O)n(-c2ccccc2)n1C,-2,·,·,1%,·,·
COc1cc(C)ccc1OCCCCN1CC(C)OC(C)C1 (stereo not drawn),-6,-1%,50µM*,-10%,?,35µM*
O=C(CNC(=O)c1ccccc1)N[C@@H](C(=O)Nc1cc(C(F)(F)F)ccc1Cl)c1ccccc1,·,·,·,·,·,-18%
CC(C)=CCN1CCN(Cc2ccc(C#CC(C)(C)O)s2)CC1CCO (stereo not drawn),1,15%,-11%,-5%,27%,-11%
COc1cc2c(cc1OC)C1(Nc3c-2c(Cc2ccccc2)nn3-c2ccccc2)C(=O)Nc2ccccc21 (stereo not drawn),-29,0%,50µM*,0%,-27%,?
O=C(Oc1nsnc1N1CCOCC1)c1ccccc1,·,-5%,-4%,24µM*,-23%,-35%
COc1ccc(CNC(=O)Cn2ncn3c(cc4ccccc43)c2=O)cc1,9,-12%,9%,-1%,37%,-13%
CCOc1ccccc1CNC(=O)c1ccc(N2Cc3ccccc3Oc3ncccc32)s1,·,-7%,-3%,·,37%,2%
O=C(Nc1ccc(N2CCCC2)c(Cl)c1)c1ccc([N+](=O)[O-])cc1,4,-4%,3%,24µM*,-3%,-27%
N#CCC(=O)N1CCN(Cc2ccc3c(c2)OCO3)CC1,7,·,·,-10%,27%,0%
